Experiment in all cases: thermal shift delta Tm vs DMSO control; higher = stronger stabilization (binding)
Common to all, as to details: 12.5 µM; protein concentration 2 µM

The test system of one assay is LOC_OS01G57100-cb003. The essentials: (§1)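 Thermal shift values come from differential scanning fluorimetry on purified rice kinase domains made in E. coli, with melting temperatures obtained from Boltzmann fits. Samples of 19.5 μl held 2 μM kinase, 100 mM potassium phosphate pH 7.5, 150 mM NaCl, 10% glycerol, 5 × SYPRO Orange and compound in DMSO, and were heated from 25°C to 95°C at 0.05°C/s. Each shift is a triplicate mean relative to the DMSO-only protein sample.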

For the next assay, the system named is LOC_OS01G60330-cb001. The essentials: as §1
A further assay relates to LOC_OS01G60700-cb002. The gist of the method:
as §1

In another assay the test system is LOC_OS01G63280-cb003. The gist of the method:
as §1

For a further assay, the system named is LOC_OS01G67340-cb003. The gist of the method:
as §1

The subject of a further assay is LOC_OS01G70970-cb002. The gist of the method: as §1
The test system of the next assay is LOC_OS02G07810-cb001. The essentials: as §1
Another assay relates to LOC_OS02G08530-cb003. The essentials:
as §1

Another assay has as its system LOC_OS02G14120-cb001. The gist of the method:
as §1

The next assay deals with LOC_OS02G17970-cb001. The gist of the method: as §1
A further assay concerns LOC_OS02G45750-cb003. The essentials:
as §1

Another assay relates to LOC_OS02G54510-cb004. The essentials:
as §1

A further assay has as its system LOC_OS03G04050-cb001. The essentials: as §1
A further assay concerns LOC_OS03G12390-cb001. The essentials: as §1
For the next assay, the system named is LOC_OS03G27990-cb004. The gist of the method: as §1
The next assay deals with LOC_OS03G50450-cb001. The gist of the method: as §1
A further assay concerns LOC_OS03G50810-cb003. The essentials: as §1
The next assay relates to LOC_OS04G35114-cb001. The gist of the method: as §1
The test system of a further assay is T1, LOC_OS04G38480-cb003.
T1 sequence (whole entry): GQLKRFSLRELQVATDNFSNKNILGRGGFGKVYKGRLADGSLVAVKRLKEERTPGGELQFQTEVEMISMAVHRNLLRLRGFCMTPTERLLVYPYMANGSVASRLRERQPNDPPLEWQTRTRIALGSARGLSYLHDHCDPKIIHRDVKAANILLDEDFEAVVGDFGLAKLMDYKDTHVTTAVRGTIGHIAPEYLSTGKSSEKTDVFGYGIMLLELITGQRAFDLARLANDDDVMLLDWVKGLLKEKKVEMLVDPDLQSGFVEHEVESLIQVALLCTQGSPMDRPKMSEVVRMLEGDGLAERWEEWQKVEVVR
The essentials: as §1

The subject of the next assay is T2, LOC_OS04G41100-cb001.
T2 sequence (whole entry): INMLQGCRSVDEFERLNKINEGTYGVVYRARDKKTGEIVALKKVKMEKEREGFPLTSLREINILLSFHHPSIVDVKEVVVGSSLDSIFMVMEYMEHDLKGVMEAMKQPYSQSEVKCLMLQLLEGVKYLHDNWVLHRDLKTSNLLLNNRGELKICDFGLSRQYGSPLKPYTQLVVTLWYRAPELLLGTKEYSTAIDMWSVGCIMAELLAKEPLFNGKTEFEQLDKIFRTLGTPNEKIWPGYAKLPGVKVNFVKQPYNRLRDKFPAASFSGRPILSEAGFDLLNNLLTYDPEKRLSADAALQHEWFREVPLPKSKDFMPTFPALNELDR
The gist of the method: as §1
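Note: purified Escherichia coli-expressed rice kinase domain construct.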

Regarding `Cc1ccc(NC(=O)c2cccc(N(C)C)c2)cc1NC(=O)c1ccc(O)cc1`, the “thermal shift delta Tm” value was 2.98 °C in the assay with LOC_OS01G57100-cb003; 1.17 °C in the assay on LOC_OS01G60330-cb001; 1.43 °C in the assay with LOC_OS01G60700-cb002; 0.32 °C in the assay on LOC_OS01G63280-cb003; -0.19 °C with LOC_OS01G67340-cb003; 0.28 °C in the assay on LOC_OS01G70970-cb002. Also, the “thermal shift delta Tm” value was 1.54 °C with LOC_OS02G07810-cb001; 1.03 °C in the assay with LOC_OS02G08530-cb003; 0.45 °C with LOC_OS02G14120-cb001; 0.95 °C in the assay with LOC_OS02G17970-cb001; 0.7 °C in the assay on LOC_OS02G45750-cb003; 0.45 °C with LOC_OS02G54510-cb004. The “thermal shift delta Tm” value with LOC_OS03G04050-cb001 was found to be 0.56 °C; with LOC_OS03G12390-cb001, 0.34 °C; in the assay with LOC_OS03G27990-cb004 it was 0.26 °C; in the assay with LOC_OS03G50450-cb001, 0.28 °C; in the assay on LOC_OS03G50810-cb003 it was 0.7 °C; in the assay with LOC_OS04G35114-cb001 it was 0.46 °C. The “thermal shift delta Tm” value was 0.87 °C with LOC_OS04G38480-cb003 and 0.23 °C with LOC_OS04G41100-cb001.

In the case of `N#Cc1cnc(Nc2cc(NC[C@H]3CNCCO3)c(C(F)(F)F)cn2)cn1`, the “thermal shift delta Tm” value with LOC_OS01G57100-cb003 was 0.46 °C; with LOC_OS01G60330-cb001, 1.05 °C; in the assay on LOC_OS01G60700-cb002 it was 1.23 °C; in the assay with LOC_OS01G63280-cb003, 0.31 °C; in the assay with LOC_OS01G67340-cb003, 0.67 °C; with LOC_OS01G70970-cb002, 1.58 °C. Moreover, the “thermal shift delta Tm” value with LOC_OS02G07810-cb001 was determined as 0.2 °C; with LOC_OS02G08530-cb003, 0.87 °C; in the assay with LOC_OS02G14120-cb001 it was 2.96 °C; in the assay with LOC_OS02G17970-cb001, 0.44 °C; in the assay on LOC_OS02G45750-cb003, 3.09 °C; with LOC_OS02G54510-cb004 it was 0.4 °C. The “thermal shift delta Tm” value in the assay with LOC_OS03G04050-cb001 was determined as 0.6 °C; in the assay with LOC_OS03G12390-cb001, 0.36 °C; with LOC_OS03G27990-cb004, 0.89 °C; in the assay with LOC_OS03G50450-cb001, 0.52 °C; in the assay on LOC_OS03G50810-cb003, 1.11 °C; in the assay with LOC_OS04G35114-cb001, 1.35 °C. Besides, the “thermal shift delta Tm” value in the assay on LOC_OS04G38480-cb003 is 1.02 °C; in the assay with LOC_OS04G41100-cb001, 0.96 °C.

For the molecule `C[C@H](Nc1ncnc2[nH]cnc12)c1cc2ccc(F)cc2nc1-c1ccccn1`, the “thermal shift delta Tm” value in the assay on LOC_OS01G57100-cb003 was found to be 2.29 °C; in the assay on LOC_OS01G60330-cb001, 1.36 °C; in the assay on LOC_OS01G60700-cb002, 2.33 °C; in the assay on LOC_OS01G63280-cb003 it was 0.52 °C; with LOC_OS01G67340-cb003, 0.95 °C; in the assay with LOC_OS01G70970-cb002, 0.17 °C. Further, the “thermal shift delta Tm” value in the assay on LOC_OS02G07810-cb001 was 0.74 °C; in the assay with LOC_OS02G08530-cb003 it was 0.28 °C; with LOC_OS02G14120-cb001 it was 0.28 °C; with LOC_OS02G17970-cb001, 0.95 °C; in the assay on LOC_OS02G45750-cb003, 0.75 °C; in the assay with LOC_OS02G54510-cb004 it was 0.11 °C. Further, the “thermal shift delta Tm” value in the assay with LOC_OS03G04050-cb001 is 0.38 °C; in the assay with LOC_OS03G12390-cb001, 0.1 °C; with LOC_OS03G27990-cb004 it was 0.16 °C; in the assay on LOC_OS03G50450-cb001 it was 0.69 °C; with LOC_OS03G50810-cb003 it was 0.49 °C; with LOC_OS04G35114-cb001, 0.44 °C. Further, the “thermal shift delta Tm” value with LOC_OS04G38480-cb003 worked out at 1.43 °C; with LOC_OS04G41100-cb001, 0.13 °C.

In the case of `COc1cc2ncnc(Nc3ccc(Cl)cc3F)c2cc1OC`, the “thermal shift delta Tm” value with LOC_OS01G57100-cb003 was determined as 1.2 °C; in the assay on LOC_OS01G60330-cb001, 0.41 °C; with LOC_OS01G60700-cb002 it was 1.4 °C; with LOC_OS01G63280-cb003, 0.51 °C; in the assay with LOC_OS01G67340-cb003 it was 0.32 °C; with LOC_OS01G70970-cb002, 0.2 °C. Further, the “thermal shift delta Tm” value was found to be 1.32 °C in the assay with LOC_OS02G07810-cb001; 1.3 °C in the assay with LOC_OS02G08530-cb003; 4.69 °C with LOC_OS02G14120-cb001; 1.1 °C in the assay with LOC_OS02G17970-cb001; 2.84 °C with LOC_OS02G45750-cb003; 0.95 °C in the assay on LOC_OS02G54510-cb004. Moreover, the “thermal shift delta Tm” value with LOC_OS03G04050-cb001 was 0.25 °C; with LOC_OS03G12390-cb001 it was 2.87 °C; in the assay on LOC_OS03G27990-cb004, 0.55 °C; in the assay on LOC_OS03G50450-cb001 it was 0.36 °C; with LOC_OS03G50810-cb003 it was 1.2 °C; in the assay on LOC_OS04G35114-cb001, 7.37 °C. Also, the “thermal shift delta Tm” value in the assay on LOC_OS04G38480-cb003 was determined as 1.81 °C; with LOC_OS04G41100-cb001 it was 0.5 °C.

Turning to `O=c1ccc2ccc(O)c(O)c2o1` [Daphnetin], the “thermal shift delta Tm” value in the assay on LOC_OS01G57100-cb003 was 4.5 °C; in the assay on LOC_OS01G60330-cb001, 1.15 °C; in the assay on LOC_OS01G60700-cb002, 1.06 °C; with LOC_OS01G63280-cb003, 0.68 °C; in the assay with LOC_OS01G67340-cb003, 0.06 °C; in the assay with LOC_OS01G70970-cb002, 0.05 °C. Further, the “thermal shift delta Tm” value with LOC_OS02G07810-cb001 came to 1.27 °C; in the assay on LOC_OS02G08530-cb003 it was 1.2 °C; in the assay with LOC_OS02G14120-cb001, 0.72 °C; in the assay with LOC_OS02G17970-cb001, 1.06 °C; in the assay with LOC_OS02G45750-cb003, 1.1 °C; in the assay with LOC_OS02G54510-cb004 it was 0.54 °C. Further, the “thermal shift delta Tm” value was 0.75 °C in the assay on LOC_OS03G04050-cb001; -0.23 °C in the assay on LOC_OS03G12390-cb001; 0.69 °C in the assay with LOC_OS03G27990-cb004; 1.08 °C with LOC_OS03G50450-cb001; 0.83 °C in the assay with LOC_OS03G50810-cb003; 0.8 °C in the assay on LOC_OS04G35114-cb001. Also, the “thermal shift delta Tm” value with LOC_OS04G38480-cb003 turned out to be 1.96 °C; with LOC_OS04G41100-cb001, 0.36 °C.

Turning to `COc1cc(OC)c(C=C2C(=O)Nc3ccccc32)c(OC)c1`, the “thermal shift delta Tm” value in the assay with LOC_OS01G57100-cb003 is 1.44 °C; in the assay on LOC_OS01G60330-cb001, 0.76 °C; in the assay with LOC_OS01G60700-cb002 it was 0.97 °C; in the assay with LOC_OS01G63280-cb003, -0.13 °C; in the assay with LOC_OS01G67340-cb003 it was 0.36 °C; in the assay on LOC_OS01G70970-cb002, 0.32 °C. Further, the “thermal shift delta Tm” value with LOC_OS02G07810-cb001 is 0.32 °C; with LOC_OS02G08530-cb003, 0.7 °C; with LOC_OS02G14120-cb001, 0.94 °C; with LOC_OS02G17970-cb001 it was 0.65 °C; with LOC_OS02G45750-cb003, -0.14 °C; with LOC_OS02G54510-cb004, 0.07 °C. Besides, the “thermal shift delta Tm” value is -0.08 °C in the assay with LOC_OS03G04050-cb001; -0.35 °C in the assay with LOC_OS03G12390-cb001; 0.05 °C in the assay with LOC_OS03G27990-cb004; -0.29 °C in the assay on LOC_OS03G50450-cb001; -0.06 °C in the assay on LOC_OS03G50810-cb003; 0.7 °C in the assay with LOC_OS04G35114-cb001. The “thermal shift delta Tm” value in the assay with LOC_OS04G38480-cb003 is 0.58 °C; in the assay on LOC_OS04G41100-cb001, 0.2 °C.

The values are drawn from the supplement of paper PMC9694430.
